This is an account of results in PMC7862700, “An all-to-all approach to the identification of sequence-specific readers for epigenetic DNA modifications on cytosine”.

Holding throughout (assay): DAPPL (digital affinity profiling via proximity ligation, sequencing); 10 mM Tris-HCl pH 7.5, 50 mM NaCl, 1 mM DTT, 4% glycerol, room temperature, 30 min; GST-TFs on glutathione beads, 16-mer random dsDNA library, 0.1% formaldehyde crosslink after washing; high values mean tight binding
Settings in all cases: protein: recombinant; tags: N-terminal GST; dsDNA, one strand shown

One assay deals with T1, FLI1 (Homo sapiens, UniProt Q01543 1-452).
T1 sequence: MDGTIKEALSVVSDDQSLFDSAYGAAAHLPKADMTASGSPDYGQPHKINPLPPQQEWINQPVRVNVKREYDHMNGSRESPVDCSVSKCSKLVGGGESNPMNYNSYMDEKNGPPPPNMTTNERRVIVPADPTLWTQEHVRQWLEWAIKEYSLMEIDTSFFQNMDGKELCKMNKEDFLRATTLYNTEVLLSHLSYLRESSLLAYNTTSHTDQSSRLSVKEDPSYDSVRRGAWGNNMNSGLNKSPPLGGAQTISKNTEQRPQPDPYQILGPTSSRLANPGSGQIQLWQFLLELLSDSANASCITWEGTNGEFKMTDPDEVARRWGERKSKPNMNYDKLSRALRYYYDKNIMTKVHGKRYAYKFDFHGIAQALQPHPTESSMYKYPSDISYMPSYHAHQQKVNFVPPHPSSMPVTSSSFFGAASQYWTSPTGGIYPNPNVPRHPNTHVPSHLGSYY
Put shortly: (§1)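 Binding signal is defined as a hexamer's read frequency for one factor over its frequency for the tag-only sample. To obtain reads, GST-fused human transcription factors were expressed in yeast, captured on glutathione beads, barcoded with DNA and pooled with that sample. Pools met 200 nmole of a 16-mer random double-stranded DNA library in Tris/NaCl/DTT/glycerol buffer for 30 min at room temperature before washing, 0.1% formaldehyde crosslinking, proximity ligation (BsaI/T4 ligase, 1 h, 37 °C), PCR and Illumina NextSeq500 sequencing.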

The target of another assay is T2, ELK1 (Homo sapiens, UniProt P19419 1-428).
T2 sequence: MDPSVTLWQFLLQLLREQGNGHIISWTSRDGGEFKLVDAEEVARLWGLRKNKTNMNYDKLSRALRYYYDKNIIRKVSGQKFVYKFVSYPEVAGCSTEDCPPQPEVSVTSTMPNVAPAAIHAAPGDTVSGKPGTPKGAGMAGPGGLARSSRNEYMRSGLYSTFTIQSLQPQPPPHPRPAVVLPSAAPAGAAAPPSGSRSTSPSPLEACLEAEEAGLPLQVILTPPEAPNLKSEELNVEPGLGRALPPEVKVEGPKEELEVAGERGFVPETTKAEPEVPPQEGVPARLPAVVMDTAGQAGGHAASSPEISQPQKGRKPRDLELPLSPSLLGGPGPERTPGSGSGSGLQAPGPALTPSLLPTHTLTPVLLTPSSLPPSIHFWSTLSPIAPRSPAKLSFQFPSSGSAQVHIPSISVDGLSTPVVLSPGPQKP
Put shortly: as §1

The next assay deals with T3, GABPA (Homo sapiens, UniProt Q06546 1-454).
T3 sequence: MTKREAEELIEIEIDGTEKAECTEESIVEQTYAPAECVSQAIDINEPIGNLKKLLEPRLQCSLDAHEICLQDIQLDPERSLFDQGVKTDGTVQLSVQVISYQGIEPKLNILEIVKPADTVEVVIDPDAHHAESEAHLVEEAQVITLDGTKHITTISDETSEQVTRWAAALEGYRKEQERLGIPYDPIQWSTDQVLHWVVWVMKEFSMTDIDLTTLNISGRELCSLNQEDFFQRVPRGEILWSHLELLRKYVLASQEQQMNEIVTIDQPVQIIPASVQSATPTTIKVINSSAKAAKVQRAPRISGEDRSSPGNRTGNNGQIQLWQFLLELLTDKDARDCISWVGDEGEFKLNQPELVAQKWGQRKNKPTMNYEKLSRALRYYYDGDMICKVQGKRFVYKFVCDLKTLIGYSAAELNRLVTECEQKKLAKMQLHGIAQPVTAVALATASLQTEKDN
Put shortly:
as §1

Another assay has as its target T4, ERG (Homo sapiens, UniProt P11308 1-479).
T4 sequence: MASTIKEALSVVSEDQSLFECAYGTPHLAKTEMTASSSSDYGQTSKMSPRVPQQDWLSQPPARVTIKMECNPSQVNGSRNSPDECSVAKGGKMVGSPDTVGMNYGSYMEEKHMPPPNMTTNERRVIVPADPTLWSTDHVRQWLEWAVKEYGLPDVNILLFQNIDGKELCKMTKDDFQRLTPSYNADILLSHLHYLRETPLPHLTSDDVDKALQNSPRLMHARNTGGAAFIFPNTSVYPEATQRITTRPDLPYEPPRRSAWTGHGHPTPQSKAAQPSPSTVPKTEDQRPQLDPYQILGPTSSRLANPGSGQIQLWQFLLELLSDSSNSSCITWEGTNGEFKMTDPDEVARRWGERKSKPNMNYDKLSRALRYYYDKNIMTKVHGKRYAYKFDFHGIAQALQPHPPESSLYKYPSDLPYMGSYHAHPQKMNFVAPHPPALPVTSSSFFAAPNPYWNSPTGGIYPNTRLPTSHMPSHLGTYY
An outline of the steps:
as §1

The target in a further assay is ELF1 (Homo sapiens, UniProt P32519 1-619). Put shortly: as §1
Sequence of ELF1 (P32519 whole entry): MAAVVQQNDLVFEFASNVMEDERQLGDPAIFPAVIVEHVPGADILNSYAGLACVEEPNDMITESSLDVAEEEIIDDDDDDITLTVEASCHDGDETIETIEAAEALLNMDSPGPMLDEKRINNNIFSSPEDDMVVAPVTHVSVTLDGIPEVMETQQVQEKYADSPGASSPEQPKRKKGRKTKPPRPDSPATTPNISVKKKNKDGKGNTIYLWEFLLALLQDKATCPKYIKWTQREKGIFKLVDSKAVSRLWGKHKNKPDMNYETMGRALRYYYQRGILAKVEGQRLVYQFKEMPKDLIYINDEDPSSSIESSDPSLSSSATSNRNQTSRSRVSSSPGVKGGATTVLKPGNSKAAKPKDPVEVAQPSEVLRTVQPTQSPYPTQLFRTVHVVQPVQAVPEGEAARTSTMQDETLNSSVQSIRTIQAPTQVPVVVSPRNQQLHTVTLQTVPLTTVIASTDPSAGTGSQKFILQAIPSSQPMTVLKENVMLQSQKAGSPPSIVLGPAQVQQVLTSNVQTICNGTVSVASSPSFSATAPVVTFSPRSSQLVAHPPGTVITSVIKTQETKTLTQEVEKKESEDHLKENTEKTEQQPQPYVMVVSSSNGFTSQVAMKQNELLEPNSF
The target in another assay is T5, EHF (Homo sapiens, UniProt Q9NZC4 1-300).
T5 sequence: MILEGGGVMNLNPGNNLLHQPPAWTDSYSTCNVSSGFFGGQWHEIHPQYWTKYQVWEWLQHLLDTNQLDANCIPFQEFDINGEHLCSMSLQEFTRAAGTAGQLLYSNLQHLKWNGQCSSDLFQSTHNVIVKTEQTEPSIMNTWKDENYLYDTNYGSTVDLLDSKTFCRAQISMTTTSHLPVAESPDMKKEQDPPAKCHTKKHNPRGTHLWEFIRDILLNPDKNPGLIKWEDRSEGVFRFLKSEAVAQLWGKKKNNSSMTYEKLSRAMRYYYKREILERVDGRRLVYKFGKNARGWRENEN
An outline of the steps:
as §1

In a further assay the target is SPI1 (Homo sapiens, UniProt P17947 1-270). Put shortly: as §1
Another assay deals with SPIB (Homo sapiens, UniProt Q01892 1-262). Put shortly: as §1
Sequence of SPIB (Q01892 whole entry): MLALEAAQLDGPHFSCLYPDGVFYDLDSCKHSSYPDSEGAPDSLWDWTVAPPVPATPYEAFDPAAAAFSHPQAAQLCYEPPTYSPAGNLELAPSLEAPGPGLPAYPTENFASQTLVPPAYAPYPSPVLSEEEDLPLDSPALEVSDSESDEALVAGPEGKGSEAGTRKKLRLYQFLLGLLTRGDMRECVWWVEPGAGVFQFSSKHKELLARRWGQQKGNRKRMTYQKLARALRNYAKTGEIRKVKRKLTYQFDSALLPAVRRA
Another assay deals with T6, ELK3 (Homo sapiens, UniProt P41970 1-407).
T6 sequence: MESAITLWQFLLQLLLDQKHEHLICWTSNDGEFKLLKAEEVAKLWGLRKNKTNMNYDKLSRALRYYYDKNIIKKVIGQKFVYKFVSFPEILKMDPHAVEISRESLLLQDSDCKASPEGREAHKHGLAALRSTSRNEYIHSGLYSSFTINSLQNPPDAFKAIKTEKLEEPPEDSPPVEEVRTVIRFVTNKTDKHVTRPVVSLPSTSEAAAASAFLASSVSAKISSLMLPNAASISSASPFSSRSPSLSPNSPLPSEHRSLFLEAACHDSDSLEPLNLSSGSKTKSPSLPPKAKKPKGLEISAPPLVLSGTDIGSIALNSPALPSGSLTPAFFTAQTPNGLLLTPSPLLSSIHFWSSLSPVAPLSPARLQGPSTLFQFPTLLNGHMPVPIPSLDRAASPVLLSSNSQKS
An outline of the steps: as §1

A further assay has as its target T7, FEV (Homo sapiens, UniProt Q99581 1-238).
T7 sequence: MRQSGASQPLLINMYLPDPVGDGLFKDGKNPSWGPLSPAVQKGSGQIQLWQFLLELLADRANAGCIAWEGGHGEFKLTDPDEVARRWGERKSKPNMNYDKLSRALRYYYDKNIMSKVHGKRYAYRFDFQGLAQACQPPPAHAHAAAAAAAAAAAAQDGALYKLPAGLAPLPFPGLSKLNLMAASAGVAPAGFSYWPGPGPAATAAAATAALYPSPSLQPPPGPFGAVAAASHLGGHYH
Put shortly: as §1

For a further assay, the target named is ETV5 (Homo sapiens, UniProt P41161 1-510). An outline of the steps:
as §1

Another assay deals with T8, SPIC (Homo sapiens, UniProt Q8N5J4 1-248).
T8 sequence: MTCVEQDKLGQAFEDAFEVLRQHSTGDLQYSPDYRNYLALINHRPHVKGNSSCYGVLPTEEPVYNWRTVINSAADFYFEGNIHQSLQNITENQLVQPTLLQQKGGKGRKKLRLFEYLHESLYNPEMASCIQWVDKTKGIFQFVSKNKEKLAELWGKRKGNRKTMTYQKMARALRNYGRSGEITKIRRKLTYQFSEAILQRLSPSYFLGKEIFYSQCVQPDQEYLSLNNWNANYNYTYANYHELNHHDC
An outline of the steps:
as §1

For another assay, the target named is ELF4 (Homo sapiens, UniProt Q99607 1-663). An outline of the steps:
as §1

The target of a further assay is T9, ELK4 (Homo sapiens, UniProt P28324-2 1-405).
T9 sequence: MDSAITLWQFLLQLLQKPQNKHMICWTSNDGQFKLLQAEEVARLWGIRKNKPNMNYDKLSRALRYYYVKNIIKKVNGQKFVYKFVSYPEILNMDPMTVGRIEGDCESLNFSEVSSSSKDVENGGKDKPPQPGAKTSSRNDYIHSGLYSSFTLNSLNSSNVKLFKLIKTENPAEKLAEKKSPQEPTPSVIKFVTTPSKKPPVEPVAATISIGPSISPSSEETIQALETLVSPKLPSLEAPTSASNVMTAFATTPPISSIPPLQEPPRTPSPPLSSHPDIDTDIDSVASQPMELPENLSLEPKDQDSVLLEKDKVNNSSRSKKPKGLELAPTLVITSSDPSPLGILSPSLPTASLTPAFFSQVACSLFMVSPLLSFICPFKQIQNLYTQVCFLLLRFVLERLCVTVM
Put shortly:
as §1

A further assay addresses T10, ETV2 (Homo sapiens, UniProt O00321 1-342).
T10 sequence: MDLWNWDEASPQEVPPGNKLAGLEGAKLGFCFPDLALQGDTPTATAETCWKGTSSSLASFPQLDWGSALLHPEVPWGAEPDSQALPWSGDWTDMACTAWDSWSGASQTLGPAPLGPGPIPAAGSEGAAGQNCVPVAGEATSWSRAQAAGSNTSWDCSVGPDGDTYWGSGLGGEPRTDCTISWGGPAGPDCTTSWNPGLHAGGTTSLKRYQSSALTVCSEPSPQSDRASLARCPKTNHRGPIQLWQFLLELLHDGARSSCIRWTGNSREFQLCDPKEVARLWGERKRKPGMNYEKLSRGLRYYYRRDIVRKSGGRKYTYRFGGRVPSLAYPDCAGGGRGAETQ
An outline of the steps:
as §1

The next assay concerns the target T11, ELF3 (Homo sapiens, UniProt P78545 1-371).
T11 sequence: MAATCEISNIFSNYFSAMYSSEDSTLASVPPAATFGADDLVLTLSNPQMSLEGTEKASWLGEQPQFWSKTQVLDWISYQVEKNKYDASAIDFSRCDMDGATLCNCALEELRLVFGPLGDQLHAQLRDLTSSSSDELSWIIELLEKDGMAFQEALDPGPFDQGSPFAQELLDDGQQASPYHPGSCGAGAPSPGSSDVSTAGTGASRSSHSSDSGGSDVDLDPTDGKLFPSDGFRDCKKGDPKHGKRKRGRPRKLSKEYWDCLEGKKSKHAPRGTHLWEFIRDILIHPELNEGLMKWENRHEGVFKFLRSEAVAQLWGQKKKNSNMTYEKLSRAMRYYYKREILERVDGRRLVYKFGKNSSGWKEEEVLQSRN
An outline of the steps:
as §1

The next assay addresses ETV1 (Homo sapiens, UniProt P50549 1-477). An outline of the steps: as §1

Sequence of ELF4 (Q99607 whole entry): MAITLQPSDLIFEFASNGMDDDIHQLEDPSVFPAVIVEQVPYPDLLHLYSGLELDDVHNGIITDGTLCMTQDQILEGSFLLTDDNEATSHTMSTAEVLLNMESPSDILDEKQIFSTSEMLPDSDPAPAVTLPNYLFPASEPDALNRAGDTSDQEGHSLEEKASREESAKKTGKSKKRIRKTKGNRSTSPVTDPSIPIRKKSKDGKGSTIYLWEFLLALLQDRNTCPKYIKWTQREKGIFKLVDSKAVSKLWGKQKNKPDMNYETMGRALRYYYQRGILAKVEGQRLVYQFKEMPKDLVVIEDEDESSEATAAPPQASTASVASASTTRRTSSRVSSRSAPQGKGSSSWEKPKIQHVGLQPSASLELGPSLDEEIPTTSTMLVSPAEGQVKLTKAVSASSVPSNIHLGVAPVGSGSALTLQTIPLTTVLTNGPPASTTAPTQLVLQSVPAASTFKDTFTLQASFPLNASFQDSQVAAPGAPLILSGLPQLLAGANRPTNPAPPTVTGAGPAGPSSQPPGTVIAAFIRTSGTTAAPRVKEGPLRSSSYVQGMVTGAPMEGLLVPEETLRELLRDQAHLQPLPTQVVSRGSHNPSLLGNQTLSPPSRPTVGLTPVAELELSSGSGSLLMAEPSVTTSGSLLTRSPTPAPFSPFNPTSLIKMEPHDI
Sequence of ETV5 (P41161 whole entry): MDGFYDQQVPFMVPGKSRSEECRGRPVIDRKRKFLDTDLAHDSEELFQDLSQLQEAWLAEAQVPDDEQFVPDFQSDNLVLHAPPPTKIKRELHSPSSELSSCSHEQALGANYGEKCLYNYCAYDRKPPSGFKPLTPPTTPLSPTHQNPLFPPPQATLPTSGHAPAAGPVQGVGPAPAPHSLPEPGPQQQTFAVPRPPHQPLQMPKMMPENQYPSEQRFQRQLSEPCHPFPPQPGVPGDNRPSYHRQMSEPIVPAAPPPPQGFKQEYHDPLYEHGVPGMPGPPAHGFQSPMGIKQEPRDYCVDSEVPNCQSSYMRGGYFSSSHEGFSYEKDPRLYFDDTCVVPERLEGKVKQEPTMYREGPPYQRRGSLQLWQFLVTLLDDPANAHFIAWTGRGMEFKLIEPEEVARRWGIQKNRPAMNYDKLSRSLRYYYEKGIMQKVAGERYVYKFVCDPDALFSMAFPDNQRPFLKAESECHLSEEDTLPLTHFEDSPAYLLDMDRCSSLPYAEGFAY
Sequence of ETV1 (P50549 whole entry): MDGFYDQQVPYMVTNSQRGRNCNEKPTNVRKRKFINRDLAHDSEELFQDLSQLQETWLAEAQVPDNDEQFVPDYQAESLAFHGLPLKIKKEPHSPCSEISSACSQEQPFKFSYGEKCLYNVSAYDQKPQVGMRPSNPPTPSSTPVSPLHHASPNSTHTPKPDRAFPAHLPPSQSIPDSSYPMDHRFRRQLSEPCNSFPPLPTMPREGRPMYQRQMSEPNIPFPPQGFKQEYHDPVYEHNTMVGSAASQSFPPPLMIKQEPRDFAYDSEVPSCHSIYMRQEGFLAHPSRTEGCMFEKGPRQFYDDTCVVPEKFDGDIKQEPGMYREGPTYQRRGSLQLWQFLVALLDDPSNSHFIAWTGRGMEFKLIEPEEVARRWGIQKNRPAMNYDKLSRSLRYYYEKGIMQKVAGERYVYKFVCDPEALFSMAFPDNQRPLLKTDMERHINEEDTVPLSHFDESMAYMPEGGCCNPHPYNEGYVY

As for GTTATG, the binding signal with FLI1 is 1.07 fold enrichment (6-mer frequency, TF over GST control); with ELK1, 1.17 fold enrichment (6-mer frequency, TF over GST control); with GABPA it was 1.16 fold enrichment (6-mer frequency, TF over GST control); in the assay with ERG, 1.19 fold enrichment (6-mer frequency, TF over GST control); with ELF1, 1.12 fold enrichment (6-mer frequency, TF over GST control); in the assay with EHF, 1.2 fold enrichment (6-mer frequency, TF over GST control). For the same sequence, the binding signal with SPI1 was 1.18 fold enrichment (6-mer frequency, TF over GST control); with SPIB it was 1.12 fold enrichment (6-mer frequency, TF over GST control); in the assay with ELK3, 1.06 fold enrichment (6-mer frequency, TF over GST control); with FEV, 1.03 fold enrichment (6-mer frequency, TF over GST control); with ETV5, 1.14 fold enrichment (6-mer frequency, TF over GST control); with SPIC it was 1.23 fold enrichment (6-mer frequency, TF over GST control). For the same sequence, the binding signal with ELF4 was 1.1 fold enrichment (6-mer frequency, TF over GST control); with ELK4 it was 1.23 fold enrichment (6-mer frequency, TF over GST control); in the assay with ETV2 it was 1.14 fold enrichment (6-mer frequency, TF over GST control); with ELF3, 1.25 fold enrichment (6-mer frequency, TF over GST control); with ETV1, 1.14 fold enrichment (6-mer frequency, TF over GST control).
With CGCTAC, the binding signal in the assay with FLI1 is 1.24 fold enrichment (6-mer frequency, TF over GST control); with ELK1, 1.23 fold enrichment (6-mer frequency, TF over GST control); with GABPA it was 1.25 fold enrichment (6-mer frequency, TF over GST control); with ERG it was 1.24 fold enrichment (6-mer frequency, TF over GST control); in the assay with ELF1, 1.2 fold enrichment (6-mer frequency, TF over GST control); with EHF, 1.13 fold enrichment (6-mer frequency, TF over GST control). Moreover, the binding signal with SPI1 is 1.16 fold enrichment (6-mer frequency, TF over GST control); in the assay with SPIB, 1.13 fold enrichment (6-mer frequency, TF over GST control); in the assay with ELK3, 1.28 fold enrichment (6-mer frequency, TF over GST control); with FEV, 1.18 fold enrichment (6-mer frequency, TF over GST control); in the assay with ETV5, 1.15 fold enrichment (6-mer frequency, TF over GST control); in the assay with SPIC, 1.18 fold enrichment (6-mer frequency, TF over GST control). For the same sequence, the binding signal with ELF4 was 1.24 fold enrichment (6-mer frequency, TF over GST control); in the assay with ELK4, 1.2 fold enrichment (6-mer frequency, TF over GST control); in the assay with ETV2 it was 1.25 fold enrichment (6-mer frequency, TF over GST control); with ELF3 it was 1.24 fold enrichment (6-mer frequency, TF over GST control); with ETV1, 1.27 fold enrichment (6-mer frequency, TF over GST control).
